High-throughput results: PubChem, The Scripps Research Institute Molecular Screening Center
Only some compounds are listed: those with a hit (about 2.1% of all), similar ones and a draw of the others.
TLR4 MyD88 blk – inhibitors of human TLR4-MyD88 binding; Toll-like receptor 4 (Homo sapiens), O00206; inhibition, % at 10 µM; Cell-based TLR4-MyD88 binding inhibition assay; 16,000 tested, 0.06% active; in the data active = inhibition above about 45%
rat GALR2 ag – agonists of rat galanin receptor 2 (GALR2); Galanin receptor type 2 (Rattus norvegicus), O08726; cell-based GALR2 agonist screen; activation, % at 10 µM; 16,000 tested, 0.5% active; in the data active = activation above about 15%
S1P1 agonist – activates the human S1P1 receptor; Sphingosine 1-phosphate receptor 1 (Homo sapiens), P21453; S1P1 agonist cell-based reporter assay; activation, % at 4.5 µM; 16,000 tested, 1.5% active; in the data active = activation above about 80%
Target sequence (P21453 whole entry, looked up): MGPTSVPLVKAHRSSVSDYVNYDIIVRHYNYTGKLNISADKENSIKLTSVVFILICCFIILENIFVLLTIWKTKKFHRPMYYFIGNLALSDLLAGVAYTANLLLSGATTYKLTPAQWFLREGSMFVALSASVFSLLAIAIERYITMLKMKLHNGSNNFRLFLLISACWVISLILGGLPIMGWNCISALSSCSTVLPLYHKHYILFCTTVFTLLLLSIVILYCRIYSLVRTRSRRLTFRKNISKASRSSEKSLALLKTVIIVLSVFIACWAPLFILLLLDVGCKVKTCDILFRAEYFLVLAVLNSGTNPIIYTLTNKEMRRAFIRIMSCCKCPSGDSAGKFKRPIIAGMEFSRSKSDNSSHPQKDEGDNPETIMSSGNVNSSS
OPRK1 antag MB – antagonists of human kappa opioid receptor OPRK1, Maybridge library. Kappa-type opioid receptor (Homo sapiens), P41145. OPRK1 cells, antagonist mode, fluorescence readout. inhibition, % at 9 µM. 16,000 tested, 0.4% active. AID 652031, 2013; in the data active = inhibition above about 50%
Large screens that a line does not name were inactive.

CCOC(=O)c1cnc(SCc2ccc(Cl)cc2)nc1C(F)(F)F	S1P1 agonist 81
N#C/C(=C\c1cccs1)C(=O)N1CCOCC1	S1P1 agonist 100
Cc1ccc(Cn2nc(C(=O)O/N=C(\N)c3ccccc3)cc2C)cc1	S1P1 agonist 100
CN(C)C(=O)/C=C/c1ccccc1	none
Cc1nnsc1C(=O)NCc1cc(F)cc2c1OCOC2	none
O=c1cc(-c2cccnc2)nc2cc(-c3ccco3)[nH]n12	none
Cc1nc(C)c(-c2nnc(-c3ccc(C(F)(F)F)cc3)o2)s1	S1P1 agonist 88
COc1cc(CCC(C)=O)ccc1OC(=O)c1cccs1	none
CCC(=O)Nc1cc(F)ccc1C	none
O=C(CSc1nc2ccccc2c(=O)[nH]1)c1cc2ccccc2o1	S1P1 agonist 92
O=[N+]([O-])c1ccc(N2CCC(n3cccc3)CC2)cc1	none
CC(C)(Oc1ccc(Cl)cc1)C(=O)Nc1ccc2nccnc2c1	none
O=c1c2ccccc2nc(-c2ccco2)n1Cc1ccccc1	S1P1 agonist 92
CCCS(=O)(=O)/C(C#N)=N/Nc1cc(C(F)(F)F)cc(C(F)(F)F)c1	S1P1 agonist 117
CCS(=O)(=O)c1ccc(O)c(NC(=O)Nc2ccc(OCc3ccccc3)cc2)c1	none
CCC(=O)Nc1cccc2c(NC(=O)CC)cccc12	S1P1 agonist 82
O=C(NC(=O)N1CCOCC1)c1nnc(-c2ccccc2)o1	none
CCCOc1ccc(NC(C)=O)cc1	none
O=C(NNC(=O)c1csc(Cc2ccsc2)n1)Nc1ccc(Cl)cc1	none
C=C(c1ccccc1O)n1ccnc1	none
CC(C)(C)C(=O)OCc1nc(-c2cc(-c3ccccc3)no2)cs1	none (no result: TLR4 MyD88 blk)
Cc1c(C(=O)Cn2ccnc2)sc2ccc(Cl)cc12	S1P1 agonist 104
CC(=NCCc1ccccc1)C1CCOC1=O (stereo not drawn)	S1P1 agonist 114
CCCc1c(OCCCOc2ccc3c(=O)c(-c4ccccc4)coc3c2)ccc(C(C)=O)c1O	S1P1 agonist 95
CC1CC(=O)Nc2ccccc2N1S(=O)(=O)c1ccc(F)cc1F (stereo not drawn)	none
O=C(NC(=O)N1CCOCC1)c1ccc([N+](=O)[O-])s1	S1P1 agonist 89
Cn1c2c(c(=O)n3ncnc13)CCCC2	S1P1 agonist 91
O=C(/C(=C\c1cccs1)c1ccsc1)N1CCOCC1	none
CCOC(=O)c1cc(N2C(=O)c3ccccc3C2=O)ccc1N1CCCCC1	none
CC(CCC(C)OC(=O)c1ccccc1C(=O)O)OC(=O)c1ccccc1C(=O)O (stereo not drawn)	OPRK1 antag MB 60
CSc1sc(C(=O)NNC(=O)Nc2ccc(Cl)cc2)c2c1C1(CCC2)SCCS1	none
Cc1c(C)n(Cc2ccc(Br)cc2)c(=O)n(Cc2ccc(Br)cc2)c1=O	S1P1 agonist 102
CC1(C)CC(=O)c2c(SCCOC(=O)Nc3ccc(OC(F)(F)F)cc3)sc(C#N)c2C1	none
N#C/C(=C\c1ccc2c(c1)OCO2)C(N)=O	none
Cc1ccc(C)c(N=Cc2cc(Cl)cc(Cl)c2O)c1	rat GALR2 ag 16
N/C(=N\OC(=O)c1cccc(C(F)(F)F)c1)c1ccc(OCC(F)(F)F)nc1	S1P1 agonist 84
N/C(=N\OC(=O)c1cccc(Cl)c1)c1cccc(C(F)(F)F)c1	S1P1 agonist 99
CNc1nnc(SCc2csc3ccccc23)s1	S1P1 agonist 118
COc1ccc(/C=C(\C#N)C(=O)c2cc(C(C)(C)C)on2)cc1	rat GALR2 ag 21
CC(C)(C)C(=O)OCc1nc(-c2ccc3c(c2)OCO3)cs1	S1P1 agonist 92
Cc1ccccc1/C(N)=N/OC(=O)c1ccc(C(C)(C)C)s1	S1P1 agonist 103
NNC(=O)c1cnn(-c2ccc(Cl)cc2)c1C(F)(F)F	none
CC(=O)C1C(=O)C=C(/C=C/c2ccccc2)CC1c1ccccc1 (stereo not drawn)	S1P1 agonist 99
Cn1c(-c2ccccn2)n[nH]c1=S	S1P1 agonist 88
Cc1c(C(=O)CC#N)sc2ccc(Cl)cc12	none
O=C(Cn1c2c(c(=O)n3ncnc13)CCC2)N/N=C/c1cccs1	none
CCOC(=O)/C(C#N)=C/Nc1cccnc1Oc1ccc(C)c2c1CCC2	rat GALR2 ag 27
COC(=O)c1cc(NC(=S)NC(=O)c2ccccc2)ccc1N1CCOCC1	S1P1 agonist 88
CSc1sc(C(=O)NC(=O)Nc2ccc(Cl)cc2)c2c1-c1nocc1CC2	S1P1 agonist 108, OPRK1 antag MB 68
Cn1nc(C(C)(C)C)cc1C(=O)O/N=C(\N)c1ccccc1	none
CC1(C)CC(=O)c2c(SCCOC(=O)c3ccccc3Cl)sc(C#N)c2C1	S1P1 agonist 97
CCN(CC)c1ccc(/C=C/c2ccc([N+](=O)[O-])cc2C#N)cc1	S1P1 agonist 104, OPRK1 antag MB 69
O=c1[nH]cc(N2CCOCC2)c(=O)[nH]1	none
O=C(NNC(=O)c1cc(OCC(F)(F)F)ccc1OCC(F)(F)F)c1ccco1	none
CCOC(=O)/C(C#N)=C/Nc1ccc(S(=O)(=O)c2ccc(N/C=C(\C#N)C(=O)OCC)cc2)cc1	none
CCOC(=O)/C(C#N)=C/Nc1cc(F)ccc1C	none
NNC(=S)Nc1ccccc1C(F)(F)F	none
Cn1ccnc1S(=O)(=O)/C(C#N)=C/c1ccc2c(c1)OCO2	none
CCOC(F)(C(N)=O)C(F)(F)F (stereo not drawn)	none
N/C(=N\OC(=O)c1cccc(C(F)(F)F)c1)c1cnccn1	none
CCCCNc1ccc2c3c(cccc13)C(=O)N(CCCC)C2=O	TLR4 MyD88 blk 55, OPRK1 antag MB 89
OC(COc1cccc(C(F)(F)F)c1)CN1CCN(c2nc(-c3ccccc3)ns2)CC1 (stereo not drawn)	none
O=C1c2ccc(Cl)c3c(N4CCSCC4)ccc(c23)C(=O)N1c1ccccc1	OPRK1 antag MB 58
COC(=O)c1cc(NC(=O)c2c(-c3c(Cl)cccc3Cl)noc2C)ccc1N1CCOCC1	none
CC1CC(=O)Nc2ccccc2N1S(=O)(=O)c1cn(C)cn1 (stereo not drawn)	S1P1 agonist 121
N#Cc1c(Cl)c(Cl)c(Cl)c(Cl)c1C#N	S1P1 agonist 110
O=C(/C(=C\c1ccccc1)n1ccnc1)c1ccccc1OCc1ccccc1	S1P1 agonist 121
COc1ccc(C2C=C(c3ccccc3)NC(=S)S2)cc1OC (stereo not drawn)	none
N#Cc1c(S/C=C(\O)c2cc3ccccc3o2)nc2c(c1C(F)(F)F)CCCC2	OPRK1 antag MB 77
Cc1onc(-c2c(F)cccc2Cl)c1C(=O)N1CCCN(c2ccc(C(F)(F)F)cn2)CC1	none
CS(=O)(=O)/C(C#N)=C\c1ccc(Cl)s1	OPRK1 antag MB 57
N#Cc1c(Cl)cccc1I	none
CC(=O)Nc1cc(N=Cc2cc(Cl)cc(Cl)c2O)ccc1C	none (no result: TLR4 MyD88 blk)
C/C(=N\N=C(/N)SCc1cc(F)cc2c1OCOC2)c1ccc(C)nc1	S1P1 agonist 90
N#CC(C#N)=NNc1ccc2c(c1)OCCO2	S1P1 agonist 94
O=C(c1cnn(-c2ccc(Cl)cc2)c1C(F)(F)F)N1CCN(c2ncnc3ccsc23)CC1	S1P1 agonist 97, OPRK1 antag MB 80
O=[N+]([O-])c1ccc(N2CCc3ccccc32)cc1	OPRK1 antag MB 65
O=C(CSc1nnc(-c2ccc(C(F)(F)F)cc2)o1)c1ccc(F)cc1	none
